What all share (set-up): scale not given: direction of the effect not stated beside the values
Assay [1] concerns the target Protein translocase subunit SecA (Escherichia coli (strain K12)) (UniProt P10408). Kind of assay: Assay to Identify E. coli SecA ATPase Inhibitors. In kind it is functional. The note with it: 30 µM.
In assay [2] the target is T1, Ubiquitin-activating enzyme e1, putative (Leishmania donovani (strain BPK282A1)) (UniProt E9BSI1).
T1 sequence (whole entry): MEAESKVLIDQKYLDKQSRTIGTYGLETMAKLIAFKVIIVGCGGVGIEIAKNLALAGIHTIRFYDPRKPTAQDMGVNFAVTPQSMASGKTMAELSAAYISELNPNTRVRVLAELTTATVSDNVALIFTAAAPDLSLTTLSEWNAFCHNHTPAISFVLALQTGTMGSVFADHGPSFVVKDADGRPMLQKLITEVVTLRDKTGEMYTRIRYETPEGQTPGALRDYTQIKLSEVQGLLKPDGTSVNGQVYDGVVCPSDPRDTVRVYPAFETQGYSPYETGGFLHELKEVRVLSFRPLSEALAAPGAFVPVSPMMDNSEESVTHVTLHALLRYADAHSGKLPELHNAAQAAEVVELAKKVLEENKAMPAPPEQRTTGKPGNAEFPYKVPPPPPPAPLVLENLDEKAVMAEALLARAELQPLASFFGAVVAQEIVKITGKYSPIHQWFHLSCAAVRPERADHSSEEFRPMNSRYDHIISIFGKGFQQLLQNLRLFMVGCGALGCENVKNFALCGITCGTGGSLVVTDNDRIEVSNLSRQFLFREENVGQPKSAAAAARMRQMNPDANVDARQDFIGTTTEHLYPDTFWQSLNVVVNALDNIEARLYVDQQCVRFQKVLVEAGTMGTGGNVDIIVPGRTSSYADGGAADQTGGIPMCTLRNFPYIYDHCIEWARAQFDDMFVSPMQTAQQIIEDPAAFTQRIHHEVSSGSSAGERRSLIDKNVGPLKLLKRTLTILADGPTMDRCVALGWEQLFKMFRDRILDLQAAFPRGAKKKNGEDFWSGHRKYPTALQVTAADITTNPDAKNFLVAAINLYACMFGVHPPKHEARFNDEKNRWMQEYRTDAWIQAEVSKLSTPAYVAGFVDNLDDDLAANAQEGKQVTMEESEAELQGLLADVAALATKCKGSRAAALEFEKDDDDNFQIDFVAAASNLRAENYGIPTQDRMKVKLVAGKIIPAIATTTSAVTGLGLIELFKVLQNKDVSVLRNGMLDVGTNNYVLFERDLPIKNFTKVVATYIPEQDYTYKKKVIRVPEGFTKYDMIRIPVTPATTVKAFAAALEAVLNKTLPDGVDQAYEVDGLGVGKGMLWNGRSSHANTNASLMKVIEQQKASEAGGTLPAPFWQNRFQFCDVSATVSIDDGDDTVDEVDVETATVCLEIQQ
Kind of assay: Leishmania donovani Ubiquitin Activating Enzyme (LdE1). In kind it is functional. Conditions: 30 µM.

Assay [3] concerns the target AMP-activated protein kinase, AMPK (Homo sapiens) (UniProt P54646+O43741+P54619+Q9UGJ0+Q9Y478+Q13131+Q9UGI9). Kind of assay: AMP-dependent Kinase enzyme assay. An in vitro enzyme assay that detects ADP turnover that is directly proportional to AMPK activity. This uses naive AMPK that is activated during the assay with MK-8722. In kind it is functional. The note with it: 30 µM.

Assay [4] concerns the target Sialic acid-binding Ig-like lectin 9 (Homo sapiens) (UniProt Q9Y336). Kind of assay: Hs-Siglec9 ALPHAscreen SOP 20170721. The note with it: 10 µM. In general terms: Bead proximity is the source of the signal in Alpha formats.
A further assay deals with Trypanosoma cruzi. Kind of assay: Trypanosoma cruzi phosphomannomutase and mannose-1-phosphate guanylyltransferase assay. In kind it is functional. Conditions: 10 µM.
Assay [5] concerns the target T2, Arginase-2, mitochondrial (Homo sapiens) (UniProt P78540).
T2 sequence (whole entry): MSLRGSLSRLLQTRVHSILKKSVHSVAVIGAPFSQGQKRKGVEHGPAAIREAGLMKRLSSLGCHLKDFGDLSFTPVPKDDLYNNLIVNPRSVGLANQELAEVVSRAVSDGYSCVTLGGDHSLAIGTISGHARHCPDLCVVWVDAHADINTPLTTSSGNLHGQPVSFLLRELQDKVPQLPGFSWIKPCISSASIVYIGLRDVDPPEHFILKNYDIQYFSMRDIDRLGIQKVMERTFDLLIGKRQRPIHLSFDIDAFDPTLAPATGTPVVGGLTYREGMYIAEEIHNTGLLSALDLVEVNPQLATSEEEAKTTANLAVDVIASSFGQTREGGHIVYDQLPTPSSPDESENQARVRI
Kind of assay: in vitro enzyme assay to detect the production of urea directly proportional to the activity of Arginase II. Further: in the data most compounds retested in dose-response had high values. In kind it is functional. Conditions: 33.3 µM.

Assay [6] concerns the target T3, Proteasome subunit beta (Trypanosoma cruzi) (UniProt O96673).
T3 sequence (whole entry): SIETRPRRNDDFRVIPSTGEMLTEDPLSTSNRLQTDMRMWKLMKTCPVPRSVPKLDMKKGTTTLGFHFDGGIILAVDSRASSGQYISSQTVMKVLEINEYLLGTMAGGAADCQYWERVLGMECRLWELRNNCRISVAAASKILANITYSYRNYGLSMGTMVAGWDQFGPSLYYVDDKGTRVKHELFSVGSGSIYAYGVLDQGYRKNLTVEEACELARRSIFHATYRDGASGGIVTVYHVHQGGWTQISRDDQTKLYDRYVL
Kind of assay: Trypanosoma cruzi proteasome chymotrypsin-like activity (TcProtChymo) assay. Further: in the data most compounds retested in dose-response had high values. In kind it is functional. The note with it: 9.37 µM.

The species entered for the next assay is Homo sapiens. Kind of assay: To identify inhibition of the IFN signalling (Jak-Stat) pathway via expression of an eGFP reporter gene under the control of an IFN-stimulated response element (ISRE) containing MxA promoter. The note with it: 30 µM. In kind it is functional. In general terms: Reporter assays use an easily measured gene product as a stand-in for the process of interest.

In assay [7] the target is T4, Tyrosyl-tRNA synthetase, putative (Trypanosoma cruzi (strain CL Brener)) (UniProt Q4DSP6).
T4 sequence (whole entry): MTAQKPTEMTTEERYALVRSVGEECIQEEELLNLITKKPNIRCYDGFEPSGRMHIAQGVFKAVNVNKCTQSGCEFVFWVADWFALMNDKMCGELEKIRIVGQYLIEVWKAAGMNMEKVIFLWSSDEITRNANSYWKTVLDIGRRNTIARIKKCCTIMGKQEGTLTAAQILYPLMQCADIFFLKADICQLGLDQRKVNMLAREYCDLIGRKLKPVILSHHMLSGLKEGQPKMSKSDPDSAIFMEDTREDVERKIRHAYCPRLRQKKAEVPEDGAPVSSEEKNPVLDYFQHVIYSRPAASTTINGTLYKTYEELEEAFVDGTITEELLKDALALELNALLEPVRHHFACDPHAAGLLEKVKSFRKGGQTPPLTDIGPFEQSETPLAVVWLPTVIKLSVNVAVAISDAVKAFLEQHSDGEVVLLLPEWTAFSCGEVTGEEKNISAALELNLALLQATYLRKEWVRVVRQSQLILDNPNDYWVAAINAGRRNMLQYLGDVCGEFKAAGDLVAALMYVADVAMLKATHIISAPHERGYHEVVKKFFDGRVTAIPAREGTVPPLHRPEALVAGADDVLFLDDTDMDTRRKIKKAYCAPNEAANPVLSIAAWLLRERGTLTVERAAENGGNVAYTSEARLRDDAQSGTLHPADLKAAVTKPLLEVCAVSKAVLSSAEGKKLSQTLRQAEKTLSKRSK
Kind of assay: Trypanosoma cruzi tyrosyl tRNA synthetase (TcYRS) _High Tyrosine SOP. Further: in the data most compounds retested in dose-response had high values. In kind it is functional. Conditions: 30 µM.

Assay [8] concerns the target T4, Tyrosyl-tRNA synthetase, putative (Trypanosoma cruzi (strain CL Brener)). Kind of assay: Trypanosoma cruzi tyrosyl tRNA synthetase (TcYRS) SOP. In kind it is functional. The note with it: 30 µM.
The target of assay [9] is Chromo domain-containing protein 1 (Saccharomyces cerevisiae (strain ATCC 204508 / S288c) (Baker's yeast)) (UniProt P32657). Kind of assay: ScCHD-1 Enzyme Inhibition Assay. Further: in the data most compounds retested in dose-response had high values. In kind it is functional. Conditions: 30 µM.

For some assays here: Entries with a potency or affinity are not part of this list.

Chain of Chromo domain-containing protein 1 (Saccharomyces cerevisiae (strain ATCC 204508 / S288c) (Baker's yeast)) (P32657 whole entry, the tested form may be a part): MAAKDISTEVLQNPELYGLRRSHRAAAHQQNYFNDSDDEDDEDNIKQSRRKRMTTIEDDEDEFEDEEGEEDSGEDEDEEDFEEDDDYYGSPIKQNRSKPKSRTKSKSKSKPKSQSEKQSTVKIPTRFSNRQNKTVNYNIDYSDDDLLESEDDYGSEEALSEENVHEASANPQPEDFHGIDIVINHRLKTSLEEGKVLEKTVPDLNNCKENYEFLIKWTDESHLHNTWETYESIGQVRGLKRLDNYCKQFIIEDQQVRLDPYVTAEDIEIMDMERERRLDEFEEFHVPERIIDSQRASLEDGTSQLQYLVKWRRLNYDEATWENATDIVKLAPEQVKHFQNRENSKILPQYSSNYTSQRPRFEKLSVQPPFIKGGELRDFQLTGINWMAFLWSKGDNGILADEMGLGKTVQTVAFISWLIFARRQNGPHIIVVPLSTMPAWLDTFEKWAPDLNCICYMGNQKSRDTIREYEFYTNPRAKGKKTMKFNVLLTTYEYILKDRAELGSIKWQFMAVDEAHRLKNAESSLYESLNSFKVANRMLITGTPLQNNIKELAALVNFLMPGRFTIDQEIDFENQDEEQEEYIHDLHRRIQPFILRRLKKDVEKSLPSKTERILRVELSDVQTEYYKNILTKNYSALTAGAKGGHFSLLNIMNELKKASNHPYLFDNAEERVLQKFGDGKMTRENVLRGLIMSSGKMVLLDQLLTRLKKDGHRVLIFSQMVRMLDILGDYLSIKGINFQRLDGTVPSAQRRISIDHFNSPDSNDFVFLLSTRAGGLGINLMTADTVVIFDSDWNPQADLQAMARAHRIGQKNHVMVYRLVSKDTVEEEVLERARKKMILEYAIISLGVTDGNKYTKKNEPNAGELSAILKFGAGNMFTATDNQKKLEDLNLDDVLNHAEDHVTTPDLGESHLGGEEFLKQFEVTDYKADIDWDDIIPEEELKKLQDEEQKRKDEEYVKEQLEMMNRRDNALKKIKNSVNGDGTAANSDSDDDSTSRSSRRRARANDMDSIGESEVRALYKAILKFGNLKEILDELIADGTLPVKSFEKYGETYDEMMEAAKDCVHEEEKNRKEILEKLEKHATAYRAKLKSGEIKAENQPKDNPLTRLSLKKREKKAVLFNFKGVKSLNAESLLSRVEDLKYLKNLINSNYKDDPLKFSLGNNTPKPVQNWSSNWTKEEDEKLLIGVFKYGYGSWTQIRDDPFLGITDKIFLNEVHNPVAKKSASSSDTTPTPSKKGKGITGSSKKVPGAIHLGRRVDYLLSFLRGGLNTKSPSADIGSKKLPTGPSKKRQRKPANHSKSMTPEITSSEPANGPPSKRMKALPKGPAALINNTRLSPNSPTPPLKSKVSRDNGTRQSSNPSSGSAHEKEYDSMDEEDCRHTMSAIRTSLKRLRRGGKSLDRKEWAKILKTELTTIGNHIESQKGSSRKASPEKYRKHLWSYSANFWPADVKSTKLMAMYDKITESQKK
Chain of Sialic acid-binding Ig-like lectin 9 (Homo sapiens) (Q9Y336 whole entry): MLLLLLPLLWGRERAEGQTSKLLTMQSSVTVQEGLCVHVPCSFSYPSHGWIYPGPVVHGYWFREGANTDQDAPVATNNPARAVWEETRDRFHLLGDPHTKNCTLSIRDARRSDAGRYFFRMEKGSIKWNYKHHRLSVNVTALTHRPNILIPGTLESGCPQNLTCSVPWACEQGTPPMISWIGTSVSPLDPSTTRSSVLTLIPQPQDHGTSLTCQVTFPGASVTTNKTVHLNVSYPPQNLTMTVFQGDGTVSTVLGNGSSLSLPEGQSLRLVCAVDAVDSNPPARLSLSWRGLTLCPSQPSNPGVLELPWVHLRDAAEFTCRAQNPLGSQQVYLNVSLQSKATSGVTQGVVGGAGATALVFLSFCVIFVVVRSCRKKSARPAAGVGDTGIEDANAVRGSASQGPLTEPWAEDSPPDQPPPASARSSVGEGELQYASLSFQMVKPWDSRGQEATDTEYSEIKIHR
Chain of Protein translocase subunit SecA (Escherichia coli (strain K12)) (P10408 whole entry): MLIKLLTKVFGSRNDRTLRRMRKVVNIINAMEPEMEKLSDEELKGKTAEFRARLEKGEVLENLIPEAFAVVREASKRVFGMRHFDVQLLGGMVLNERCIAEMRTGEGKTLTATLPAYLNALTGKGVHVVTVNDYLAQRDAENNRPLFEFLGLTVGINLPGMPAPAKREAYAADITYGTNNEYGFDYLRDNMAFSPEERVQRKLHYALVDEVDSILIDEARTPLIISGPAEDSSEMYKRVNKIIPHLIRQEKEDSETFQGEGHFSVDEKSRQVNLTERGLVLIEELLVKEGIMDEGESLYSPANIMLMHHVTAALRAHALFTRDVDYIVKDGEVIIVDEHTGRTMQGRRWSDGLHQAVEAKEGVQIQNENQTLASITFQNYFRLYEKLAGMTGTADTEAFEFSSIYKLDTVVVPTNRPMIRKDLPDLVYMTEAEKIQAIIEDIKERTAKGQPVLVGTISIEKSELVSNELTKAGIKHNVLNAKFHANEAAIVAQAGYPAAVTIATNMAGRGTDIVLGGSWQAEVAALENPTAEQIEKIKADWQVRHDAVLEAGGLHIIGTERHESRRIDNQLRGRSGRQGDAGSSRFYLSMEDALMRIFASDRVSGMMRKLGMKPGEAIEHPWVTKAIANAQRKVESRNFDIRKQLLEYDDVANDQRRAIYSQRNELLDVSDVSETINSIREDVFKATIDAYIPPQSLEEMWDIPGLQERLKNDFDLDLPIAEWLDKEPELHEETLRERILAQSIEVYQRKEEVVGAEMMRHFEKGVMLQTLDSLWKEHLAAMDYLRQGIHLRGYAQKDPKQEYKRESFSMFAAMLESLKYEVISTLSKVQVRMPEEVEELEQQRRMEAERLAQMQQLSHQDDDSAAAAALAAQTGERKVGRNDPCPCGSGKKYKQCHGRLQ

Take `COC(=O)CCN1CCCC1c1cccc2c1OCCO2` (stereo not given): the Percent Effect was -3.03% in assay [1]; -2.67% in assay [2]; -0.184% in assay [3]; 36% in assay [4]; -0.682% with Trypanosoma cruzi; -2.6% in assay [5]. Further, the Percent Effect in assay [6] was -1.92%; in the assay listed under Homo sapiens, 5.8%; in [7], 3.83%; in [8], 3.7%; in assay [9] it was 3.53%.
For the compound `N#Cc1ccc(S(=O)(=O)NC(=O)C2CC2)c(C(F)(F)F)c1`, the Percent Effect is -6.08% in [1]; 21.6% in assay [2]; -10.9% in assay [3]; 20.8% in assay [4]; 4.81% in the assay with Trypanosoma cruzi; -6.41% in [5]. In addition, the Percent Effect in assay [6] is 6.49%; in the assay filed under Homo sapiens, 7.08%; in assay [7], 6.4%; in [8], 23.5%; in assay [9], -7.62%.
Consider `CN(Cc1ccc(Cl)c(Cl)c1)C(=O)CNC(N)=O`, for which the Percent Effect in assay [1] is -3.49%; in [2], 10.5%; in assay [3], 9.37%; in [4] it was -5.68%; in the assay with Trypanosoma cruzi, 3.6%; in assay [5], -13%. Moreover, the Percent Effect in assay [6] is 17.4%; in the assay listed under Homo sapiens it was 2.07%; in assay [7], 4.25%; in assay [8], 15.6%; in assay [9] it was -1.83%.
Turning to `COc1cc2cc(C(=O)N[C@@H](C)C(=O)O)n(C)c2c(OC)c1OC`, the Percent Effect is 0.309% in assay [1]; 4% in assay [2]; 0.773% in [3]; 3.31% in assay [4]; -5.89% with Trypanosoma cruzi; -12.8% in [5]. In addition, the Percent Effect in assay [6] is 13.1%; in the assay listed under Homo sapiens, 0.994%; in assay [7], 8.47%; in assay [8], 7.69%; in [9] it was -9.47%.
`CC(C)c1ncc(CN2CCCC(CO)C2)cn1` (stereo not given): the Percent Effect in assay [1] was -1.56%; in assay [2] it was 1.35%; in assay [3], 11.1%; in assay [4], 9.9%; with Trypanosoma cruzi it was -6.32%; in assay [5], 1.16%. For the same compound, the Percent Effect in assay [6] was 3.59%; in the assay listed under Homo sapiens, -1.15%; in assay [7], 1.07%; in [8], 1.3%; in assay [9], -0.548%.
In the case of `Cc1nnc(N2CCCC3(CN(Cc4ccc(C)s4)CCO3)C2)o1` (stereo not given), the Percent Effect was 0.137% in [1]; 5.48% in [2]; -2.15% in assay [3]; 8.14% in assay [4]; 3.97% in the assay with Trypanosoma cruzi; -5.19% in [5]. In addition, the Percent Effect was 13.1% in [6]; -2.59% in the assay filed under Homo sapiens; 2.08% in assay [7]; 6.17% in assay [8]; -3.69% in assay [9].
As for `Cc1nc(C)n(CC2CCCN2Cc2cscn2)n1` (stereo not given), the Percent Effect was -4.14% in assay [1]; 2.6% in assay [2]; 3.5% in [3]; 10.9% in assay [4]; 2.64% with Trypanosoma cruzi; -0.21% in [5]. For the same compound, the Percent Effect is -0.404% in assay [6]; -14.6% in the assay filed under Homo sapiens; 5.71% in assay [7]; 11.8% in assay [8]; -13.6% in assay [9].
`CCc1nc(CC(=O)NCC(Cc2ccc(F)cc2)C(N)=O)cs1` (stereo not given): the Percent Effect in assay [1] is -8.91%; in assay [2], 5.26%; in [3] it was -6.2%; in assay [4], 10.1%; in the assay with Trypanosoma cruzi it was 7.89%; in [5], -3.55%. In addition, the Percent Effect in assay [6] is -2.21%; in the assay filed under Homo sapiens it was 11.5%; in assay [7], 4.25%; in [8] it was 13%; in assay [9] it was -14.4%.
Consider `CCn1c(C)nnc1CN(C)C1CCN(CCCOC)C1` (stereo not given), for which the Percent Effect in assay [1] is -1.09%; in [2] it was 18.2%; in [3] it was -9.12%; in [4], 4.71%; with Trypanosoma cruzi it was 3.82%; in assay [5], 6.11%. The Percent Effect was 11.7% in assay [6]; -2.93% in the assay filed under Homo sapiens; 7.62% in [7]; 25.9% in assay [8]; -10.1% in [9].
For `O=C(O)c1nnn(Cc2cccc(C(F)(F)F)c2)c1-c1cccnc1`, the Percent Effect is 2.36% in assay [1]; 6.67% in [2]; 10.2% in assay [3]; -2.89% in assay [4]; -4.13% in the assay with Trypanosoma cruzi; -10.4% in [5]. The Percent Effect in [6] was 8.5%; in the assay listed under Homo sapiens, 4%; in assay [7], 7.41%; in assay [8] it was 12.8%; in [9], -7.79%.

The values above are taken from ChEMBL document CHEMBL3988442, “University of Dundee, Small-Polar-MMV Screening Library” (2021).
